Source: PubChem BioAssay (NCI)
About 83,000 compounds went through this panel and 20% of them were active in at least one assay; those are over-represented in the sample as a whole.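 For each line, cells grew in 96-well plates with the test compound present at a single concentration for 48 hours.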 A number with no mark means an inactive call. The source made the active and inactive calls. Rule for the calls: active = growth percent below 10; inactive = the rest.

Legend:
Test in all cases: NCI-60 one-dose screen, 48 h (100 = growth as untreated, 0 = no growth, -100 = all killed)
NCI-H23 lung = details: 10 µM unless noted
NCI-H226 lung = details: 10 µM unless noted
NCI-H322M lung = details: 10 µM unless noted
HOP-62 NSCLC = details: 10 µM unless noted
NCI-H460 lung = details: 10 µM unless noted
786-0 renal = details: 10 µM unless noted
COLO 205 colon = details: 10 µM unless noted
DU-145 prostate = details: 10 µM unless noted
K-562 leukemia = details: 10 µM unless noted
MALME-3M melanoma = details: 10 µM unless noted
MDA-MB-231 breast = details: 10 µM unless noted
RXF 393 renal = details: 10 µM unless noted
SF-268 CNS = details: 10 µM unless noted
SF-295 CNS = details: 10 µM unless noted
SF-539 CNS = details: 10 µM unless noted
M14 melanoma = details: 10 µM unless noted
HOP-92 NSCLC = details: 10 µM
NCI-H522 lung = details: 10 µM
A549/ATCC NSCLC = details: 10 µM unless noted
UACC-257 melanoma = details: 10 µM unless noted

Row | Structure (SMILES) | growth (NCI-H23 lung) | growth (NCI-H226 lung) | growth (NCI-H322M lung) | growth (HOP-62 NSCLC) | growth (NCI-H460 lung) [%] | growth (786-0 renal) | growth (COLO 205 colon) | growth (DU-145 prostate) | growth (K-562 leukemia) | growth (MALME-3M melanoma) | growth (MDA-MB-231 breast) | growth (RXF 393 renal) | growth (SF-268 CNS) | growth (SF-295 CNS) | growth (SF-539 CNS) | growth (M14 melanoma) | growth (HOP-92 NSCLC) | growth (NCI-H522 lung) | growth (A549/ATCC NSCLC) | growth (UACC-257 melanoma)
1 | CCOc1ccc(Br)cc1/C=C(\C#N)c1ccc([N+](=O)[O-])cc1 | 87.6% | 81.2% | 77.4% | 22.1% | 82.2 | 86.3% | 97.2% | 80.4% | 80.6% | 62.2% | 61.2% | 66.7% | 60.9% | 76.5% | 81.1% | 101% | – | – | – | –
2 | Ic1ccc(SSc2ccc(I)cc2)cc1 | 98% | 90.6% | 100% | 108% | – | 92.6% | 124% | 103% | 95.5% | 114% | 87.8% | 99.7% | 59.2% | 77.5% | 86.1% | 104% | 90.7% | 86.7% | 74.1% | 88.1%
3 | CCCCCCNC(=O)Oc1ccc(/C(=C(/C)Cc2ccc(OC)cc2)c2ccc(OCCN(C)C)cc2)cc1 | 82.5% | 85.7% | 86.5% | 74.6% | – | 59.4% | -60.4% (active) | 78.7% | -38.8% (active) | -34.7% (active) | 43% | 51.4% | 72.3% | 65.8% | 73.2% | -53.9% (active) | 46% | 60% | 54% | 5.2% (active)
4 | CCCCCCNc1nc(N2CCOCC2)c2[nH]c(NCCCCCC)nc2n1 | -94.5% (active) | -82.9% (active) | -46.7% (active) | -95.9% (active) | – | -100% (active) | -64.8% (active) | -88.1% (active) | -52.4% (active) | -62.2% (active) | -94.4% (active) | -84.9% (active) | -92.8% (active) | -61.8% (active) | -94.4% (active) | -98% (active) | -77.7% (active) | -79.8% (active) | -90.1% (active) | -95.4% (active)
5 | OC(c1ccccc1)(c1ccccc1)C(F)(F)F | 97.4% | 112% | 116% | 102% | – | 106% | 107% | 109% | 99.7% | 122% | 101% | 120% | 82.8% | 107% | 101% | – | 95.7% | 84.6% | 99.1% | 104%
6 | CC(C)C(=O)c1ccc(Cl)s1 | 103% | 93.2% | 91.5% | 98.1% | 105 | 102% | 109% | 106% | 91.5% | 82.8% | 105% | 105% | 102% | 99.3% | 107% | 101% | – | – | – | –
7 | OCCN1CCCN(CCCN2c3ccccc3Sc3ccc(C(F)(F)F)cc32)CC1 | 68.8% | 92.7% | 73.6% | 74.8% | 40.7 | 65.1% | -81.8% (active) | 78.8% | 2.61% (active) | 44.5% | 64.9% | 47% | 64.9% | 31% | 67.2% | 7.54% (active) | – | – | – | –
8 | COc1ccc2cc(C(C)C(=O)Nc3ccc(S(=O)(=O)Nc4cc(C)on4)cc3)ccc2c1 (configuration not stated) | 101% | 106% | 108% | 88.5% | – | 102% | 115% | 115% | 95% | 115% | 117% | 92% | 100% | 105% | 97.4% | – | 102% | 89.7% | 86.2% | –
9 | CCCCCCCCCc1cc[n+](CC(=O)c2ccc([N+](=O)[O-])cc2)cc1 | 14.2% | 31.8% | 71.6% | 27.2% | – | 31.9% | -76.9% (active) | 23.7% | -4.43% (active) | -34.9% (active) | -76.7% (active) | 32.5% | 29.6% | 9.4% (active) | -87.5% (active) | -67.3% (active) | -45.2% (active) | -12.9% (active) | -23.7% (active) | 0.0548% (active)
10 | CC[n+]1c(C)ccc2cc(C)ccc21 | 96% | 93.6% | 111% | 97.5% | 110 | – | 101% | 126% | 91.2% | 131% | 91.7% | 111% | 102% | 119% | 110% | – | – | – | 75.3% | 105%
11 | Cc1ccc(CC(=O)O)c(C)c1 | 91.3% | 99.8% | 108% | 99.6% | – | 105% | 113% | 107% | 104% | 110% | 105% | 121% | 96.3% | 97.1% | 106% | – | 98.5% | 85% | 94.5% | 91.7%
12 | OCCN1CCN(CC/C=C2/c3ccccc3Sc3ccc(C(F)(F)F)cc32)CC1 | 72.3% | 91% | 72.6% | 75.9% | 82.7 | 71.2% | 1.04% (active) | 82.7% | 6.74% (active) | 69% | 80.7% | 59.6% | 70.7% | 88.7% | 87.6% | 58.5% | – | – | – | –
13 | CCC(C)(CC)c1ccc(O)c(C)c1 | 98.9% | 98% | 94.4% | 101% | 105 | 94.8% | 105% | 114% | 114% | 99.8% | 106% | 108% | 109% | 105% | 100% | 99.7% | – | – | – | –
14 | COc1ccc(-c2nc(SCC(C)C)nc(Nc3ccc(C(=O)O)cc3)c2C#N)cc1 | 88.8% | 87.7% | 96.9% | 116% | – | 106% | 89.7% | 88.7% | 89% | -57.7% (active) | 109% | 83.1% | 91% | 75.9% | 97.1% | – | 89% | 84.7% | 89% | 96.9%
15 | C[n+]1c2ccccc2c(Nc2ccc(NS(=O)(=O)CCCCN=C(N)N)cc2)c2ccc(N)cc21 | 26% | 41% | 71.4% | 32.2% | 10.9 | 44.1% | 50.4% | 23.7% | 41% | 32.6% | 93.9% | 71% | 39.7% | 5.07% (active) | 43% | 53.2% | – | – | – | –
16 | CCCCCN1CCN(C(CC(=O)c2ccccc2)C(=O)c2ccccc2)CC1 (configuration not stated) | 98.8% | 103% | 101% | 101% | – | 102% | 55.1% | 69.1% | 11.2% | 50.4% | – | 111% | 91.5% | 105% | 110% | 97.6% | 83.4% | 1.49% (active) | 101% | 107%
